The chains are these.
B1: PhoQ; a variant is named by its letters at X, in order, P23837 (parent)
chain: MKKLLRLFFPLSLRVRFLLATAAVVLVLSLAYGMVALIGYSVSFDKTTFRLLRGESNLFYTLAKWENNKLHVELPENIDKQSPTMTLIYDENGQLLWAQRDVPWLMKMIQPDWLKSNGFHEIEADVNDTSLLLSGDHSIQQQLQEVREDDDDAEMTHSVAVNVYPATSRMPKLTIVVVDTIPVELKSSYMVWSWFIYVLSANLLLVIPLLWVAAWWSLRPIEALAKEVRELEEHNRELLNPATTRELTSLVRNLNRLLKSERERYDKYRTTLTDLTHSLKTPLXXLQXXLRSLRSEKMSVSDAEPVMLEQISRISQQIGYYLHRASMRGGTLLSRELHPVAPLLDNLTSALNKVYQRKGVNISLDISPEISFVGEQNDFVEVMGNVLDNACKYCLEFVEISARQTDEHLYIVVEDDGPGIPLSKREVIFDRGQRVDTLRPGQGVGLAVAREITEQYEGKIVAGESMLGGARMEVIFGRQHSAPKDE

The full ranking holds about 140,000 sequences; the median of “enrichment ratio after two sorts for PhoP signalling” is about 0, and the highest 2% start at about 11. This is one part of a sample in which the highest values are shown more often than they occur. Where only a bound is given, the exact number is not on record here.

Variants of B1 are the subject of this assay. Kind of assay: enrichment ratio after two sorts for PhoP signalling (ratio (wild type AVST 3.29)); higher = more functional. Particulars: with PhoP (E. coli).
Turning to LESG, the enrichment ratio was at most 0.25.

KRHA: the enrichment ratio is at most 0.25.

For DVYV, the enrichment ratio was at most 0.25.

For SDAE, the enrichment ratio is at most 0.25.

As to YELP, the enrichment ratio is at most 0.25.

EIRK: the enrichment ratio was at most 0.25.

In the case of ESAA, the enrichment ratio is at most 0.25.

Take EVKR: the enrichment ratio is at most 0.25.

With KHRA, the enrichment ratio was at most 0.25.

Consider IFHG, for which the enrichment ratio was at most 0.25.

For MCIH, the enrichment ratio is at most 0.25.

As to QGWT, the enrichment ratio is 36.

As for YTWT, the enrichment ratio is at most 0.25.

As to VRWT, the enrichment ratio is at most 0.25.

Take KEWT: the enrichment ratio is at most 0.25.

NEWT: the enrichment ratio was 32.

Regarding DMWT, the enrichment ratio is at most 0.25.

Regarding MRWT, the enrichment ratio was at most 0.25.

On to TTWT, for which the enrichment ratio came out at 15.

For MQWT, the enrichment ratio worked out at 21.2.

In the case of FQWT, the enrichment ratio was at most 0.25.

In the case of ITWT, the enrichment ratio was at most 0.25.

As to FFWT, the enrichment ratio was at most 0.25.

Turning to NKIQ, the enrichment ratio is at most 0.25.

On to ENRF, for which the enrichment ratio is at most 0.25.

For the variant PLPI, the enrichment ratio is at most 0.25.

On to WSFP, for which the enrichment ratio is at most 0.25.

YDQD: the enrichment ratio is at most 0.25.

As for VCTS, the enrichment ratio was at most 0.25.

For WTPD, the enrichment ratio was at most 0.25.

In the case of SKDW, the enrichment ratio is at most 0.25.

In the case of EAPV, the enrichment ratio was at most 0.25.

As for PSRQ, the enrichment ratio is at most 0.25.

As for MGCC, the enrichment ratio is at most 0.25.

Regarding VYFN, the enrichment ratio is at most 0.25.

As for VGPY, the enrichment ratio was at most 0.25.

In the case of LCTR, the enrichment ratio is at most 0.25.

As to SLWT, the enrichment ratio is at most 0.25.

Consider SEWT, for which the enrichment ratio was 13.2.

Take HPWT: the enrichment ratio is at most 0.25.

For KSWT, the enrichment ratio was at most 0.25.

With ADWT, the enrichment ratio was at most 0.25.

For LLWT, the enrichment ratio is at most 0.25.

As to TEWT, the enrichment ratio was 12.8.

RLWT: the enrichment ratio was at most 0.25.

With SPWT, the enrichment ratio is at most 0.25.

For the variant LEWT, the enrichment ratio was 12.5.

As to LRWT, the enrichment ratio is at most 0.25.

Take TDWT: the enrichment ratio was found to be 25.1.

On to MNIK, for which the enrichment ratio was at most 0.25.

Consider LKPQ, for which the enrichment ratio was at most 0.25.

Turning to MYHS, the enrichment ratio is at most 0.25.

For LAEQ, the enrichment ratio was at most 0.25.

On to KQHW, for which the enrichment ratio was at most 0.25.

Turning to LWPI, the enrichment ratio is at most 0.25.

As to IYVA, the enrichment ratio is at most 0.25.

With RPSC, the enrichment ratio was at most 0.25.

Take GEHV: the enrichment ratio was at most 0.25.

On to YVEW, for which the enrichment ratio is at most 0.25.

Take RVGM: the enrichment ratio is at most 0.25.

Turning to SLSL, the enrichment ratio worked out at 10.7.

GGSL: the enrichment ratio was 3.4.

As for NISL, the enrichment ratio stood at 0.771.

With NGSL, the enrichment ratio is at most 0.25.

Take GDSL: the enrichment ratio is at most 0.25.

On to TLSL, for which the enrichment ratio worked out at 15.8.

In the case of VLSL, the enrichment ratio turned out to be 0.415.

As to GLSL, the enrichment ratio was determined as 11.5.

As to TISL, the enrichment ratio is 19.4.

Take WISL: the enrichment ratio is at most 0.25.

Regarding GLSK, the enrichment ratio is at most 0.25.

On to TGSL, for which the enrichment ratio is 16.8.

On to WCCL, for which the enrichment ratio is at most 0.25.

In the case of HISH, the enrichment ratio is at most 0.25.

VTMH: the enrichment ratio was at most 0.25.

Turning to AIRA, the enrichment ratio was at most 0.25.

Take TVSY: the enrichment ratio turned out to be 10.4.

On to MVVG, for which the enrichment ratio was at most 0.25.

With YGHF, the enrichment ratio was at most 0.25.

For the variant TASL, the enrichment ratio was found to be 15.1.

Take SPSL: the enrichment ratio is at most 0.25.

For the variant SGSL, the enrichment ratio turned out to be 11.8.

Turning to NASL, the enrichment ratio is at most 0.25.

Regarding NVSL, the enrichment ratio is at most 0.25.

KASL: the enrichment ratio is at most 0.25.

With TVSL, the enrichment ratio is 14.4.

In the case of YWEI, the enrichment ratio is at most 0.25.

For PCWT, the enrichment ratio is at most 0.25.

As to HICM, the enrichment ratio is at most 0.25.

Regarding DTPM, the enrichment ratio is at most 0.25.

Consider FGCS, for which the enrichment ratio is at most 0.25.

As to FGCI, the enrichment ratio is 7.38.

On to FGCQ, for which the enrichment ratio worked out at 13.2.

With NGCQ, the enrichment ratio was at most 0.25.

On to RGCQ, for which the enrichment ratio is at most 0.25.

Turning to TGCQ, the enrichment ratio is 13.9.

On to SPCQ, for which the enrichment ratio is at most 0.25.

In the case of STCQ, the enrichment ratio turned out to be 15.3.

For the variant GECI, the enrichment ratio turned out to be 7.86.

Take GECQ: the enrichment ratio was found to be 17.

As to GECS, the enrichment ratio stood at 7.23.

SQCQ: the enrichment ratio turned out to be 3.73.

Turning to WIRR, the enrichment ratio is at most 0.25.

Consider DKPL, for which the enrichment ratio was at most 0.25.

As for LNCS, the enrichment ratio was at most 0.25.

HHGV: the enrichment ratio is at most 0.25.

With NSRQ, the enrichment ratio was at most 0.25.

Take LTKK: the enrichment ratio was at most 0.25.

Consider ARTW, for which the enrichment ratio was at most 0.25.

Turning to SHKM, the enrichment ratio was at most 0.25.

For the variant ACGT, the enrichment ratio was 4.5.

Take HFGF: the enrichment ratio was at most 0.25.

As for MLHA, the enrichment ratio is at most 0.25.

With GTCQ, the enrichment ratio came to 13.4.

Consider GECL, for which the enrichment ratio came to 5.03.

With ITCQ, the enrichment ratio is at most 0.25.

For GECV, the enrichment ratio was 16.3.

In the case of TTCQ, the enrichment ratio was determined as 18.9.

In the case of GNCQ, the enrichment ratio stood at 12.1.

In the case of GECA, the enrichment ratio came out at 1.47.

As for GICQ, the enrichment ratio was 10.3.

With YTCQ, the enrichment ratio was found to be 1.7.

Take DTCQ: the enrichment ratio is at most 0.25.

As to MTCQ, the enrichment ratio was at most 0.25.

As for GNHP, the enrichment ratio was at most 0.25.

Consider MPVD, for which the enrichment ratio was at most 0.25.

For the variant LRSS, the enrichment ratio is at most 0.25.

QFGG: the enrichment ratio is at most 0.25.

Consider YYIN, for which the enrichment ratio was at most 0.25.

Turning to IIQY, the enrichment ratio is at most 0.25.

NRIW: the enrichment ratio was at most 0.25.

For the variant HQPD, the enrichment ratio is at most 0.25.

With YMHI, the enrichment ratio was at most 0.25.

Consider FYKD, for which the enrichment ratio is at most 0.25.

Consider HRDN, for which the enrichment ratio is at most 0.25.

Regarding QQHS, the enrichment ratio was at most 0.25.

Turning to YSME, the enrichment ratio was determined as 1.23.

MDWD: the enrichment ratio was at most 0.25.

On to FRMF, for which the enrichment ratio was at most 0.25.

For the variant GHCQ, the enrichment ratio is at most 0.25.

For NICQ, the enrichment ratio is at most 0.25.

With GGCQ, the enrichment ratio was 13.2.

Consider LNMQ, for which the enrichment ratio is at most 0.25.

For the variant NCQG, the enrichment ratio is at most 0.25.

Turning to NALL, the enrichment ratio came out at 5.99.

NWCN: the enrichment ratio is at most 0.25.

For TALI, the enrichment ratio was 18.1.

As for KALL, the enrichment ratio was at most 0.25.

As for TACN, the enrichment ratio amounted to 13.

On to YACN, for which the enrichment ratio was at most 0.25.

For the variant TADK, the enrichment ratio is at most 0.25.

Consider TALL, for which the enrichment ratio was found to be 12.

NALQ: the enrichment ratio was at most 0.25.

For TALQ, the enrichment ratio is 15.2.

Consider KALQ, for which the enrichment ratio was at most 0.25.

For the variant IALI, the enrichment ratio came to 9.02.

For PICT, the enrichment ratio is at most 0.25.

For DTQQ, the enrichment ratio is at most 0.25.

On to VDFR, for which the enrichment ratio is at most 0.25.

In the case of SNNF, the enrichment ratio was found to be 6.15.

Turning to GFIP, the enrichment ratio is at most 0.25.

GLMF: the enrichment ratio is 1.04.

Take FESF: the enrichment ratio was at most 0.25.

As to AAEK, the enrichment ratio was at most 0.25.

With QIFT, the enrichment ratio was at most 0.25.

Turning to TALC, the enrichment ratio turned out to be 20.9.

Consider KALC, for which the enrichment ratio was at most 0.25.

As to TAQN, the enrichment ratio was at most 0.25.

As for TALN, the enrichment ratio came to 18.9.

As for TALA, the enrichment ratio worked out at 13.8.

On to TALT, for which the enrichment ratio is 9.61.

Turning to EALN, the enrichment ratio was at most 0.25.

On to IALC, for which the enrichment ratio was 1.46.

On to TALS, for which the enrichment ratio was 10.9.

For the variant MHGF, the enrichment ratio was at most 0.25.

For YMMK, the enrichment ratio is at most 0.25.

As for QQSN, the enrichment ratio is at most 0.25.

Consider NNFF, for which the enrichment ratio was at most 0.25.

Consider VDVG, for which the enrichment ratio is at most 0.25.

In the case of FFRS, the enrichment ratio was at most 0.25.

Regarding FHDF, the enrichment ratio was at most 0.25.

For the variant MQYS, the enrichment ratio was 6.75.

With QTFE, the enrichment ratio was at most 0.25.

Turning to SEKM, the enrichment ratio is at most 0.25.

Regarding TANR, the enrichment ratio was at most 0.25.

As for ASYY, the enrichment ratio was at most 0.25.

As for ASAA, the enrichment ratio was found to be 13.4.

ASAT: the enrichment ratio is 10.1.

Turning to ASAD, the enrichment ratio was at most 0.25.

Regarding KSAA, the enrichment ratio is at most 0.25.

In the case of ASRY, the enrichment ratio is at most 0.25.

As to ASAI, the enrichment ratio came to 13.2.

In the case of ASAS, the enrichment ratio stood at 15.3.

Take ASAG: the enrichment ratio amounted to 7.21.

In the case of IFDK, the enrichment ratio was at most 0.25.

Values taken from a collection of fitness landscapes (doi:10.1126/science.1257360).
